What all share (assay): DAPPL (digital affinity profiling via proximity ligation, sequencing); 10 mM Tris-HCl pH 7.5, 50 mM NaCl, 1 mM DTT, 4% glycerol, room temperature, 30 min; GST-TFs on glutathione beads, 16-mer random dsDNA library, 0.1% formaldehyde crosslink after washing; high values mean tight binding
What all share (conditions): protein: recombinant; tags: N-terminal GST; dsDNA, one strand shown

One assay deals with T1, ELK4 (Homo sapiens, UniProt P28324-2 1-405).
T1 sequence: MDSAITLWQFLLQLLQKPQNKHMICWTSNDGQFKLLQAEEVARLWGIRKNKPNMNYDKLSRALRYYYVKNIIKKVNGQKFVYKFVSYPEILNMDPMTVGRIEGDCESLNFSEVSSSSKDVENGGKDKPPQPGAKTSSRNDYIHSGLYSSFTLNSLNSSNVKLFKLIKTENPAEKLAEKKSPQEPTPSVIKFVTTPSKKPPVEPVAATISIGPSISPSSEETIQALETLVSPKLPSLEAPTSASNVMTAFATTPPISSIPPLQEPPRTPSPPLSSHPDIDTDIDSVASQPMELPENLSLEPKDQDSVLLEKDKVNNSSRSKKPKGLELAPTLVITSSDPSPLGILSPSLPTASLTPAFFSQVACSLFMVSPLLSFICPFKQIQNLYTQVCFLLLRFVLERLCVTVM
The method, boiled down:
(§1)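 Human transcription factors carrying a GST fusion were produced in yeast, bound to glutathione beads, tagged with DNA barcodes and pooled together with a tag-only sample. Each pool was held with 200 nmole of a random double-stranded 16-mer DNA library in Tris/NaCl/DTT/glycerol buffer for 30 min at room temperature, then washed, crosslinked in 0.1% formaldehyde, proximity-ligated with BsaI/T4 ligase (1 h, 37 °C), PCR-amplified and sequenced on an Illumina NextSeq500. Binding signal is the read frequency of each hexamer for a given factor divided by its frequency in the tag-only sample.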

The target of another assay is T2, ETV2 (Homo sapiens, UniProt O00321 1-342).
T2 sequence: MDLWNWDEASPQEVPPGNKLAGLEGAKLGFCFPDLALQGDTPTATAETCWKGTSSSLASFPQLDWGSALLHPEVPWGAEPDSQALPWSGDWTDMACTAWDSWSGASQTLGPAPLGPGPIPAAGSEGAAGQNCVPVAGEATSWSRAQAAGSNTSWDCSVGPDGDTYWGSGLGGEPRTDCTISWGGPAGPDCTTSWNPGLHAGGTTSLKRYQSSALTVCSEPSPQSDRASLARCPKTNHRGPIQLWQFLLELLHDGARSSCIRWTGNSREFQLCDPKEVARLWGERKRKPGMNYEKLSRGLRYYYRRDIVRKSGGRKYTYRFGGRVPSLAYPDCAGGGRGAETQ
The essentials:
as §1

In the next assay the target is T3, ELF3 (Homo sapiens, UniProt P78545 1-371).
T3 sequence: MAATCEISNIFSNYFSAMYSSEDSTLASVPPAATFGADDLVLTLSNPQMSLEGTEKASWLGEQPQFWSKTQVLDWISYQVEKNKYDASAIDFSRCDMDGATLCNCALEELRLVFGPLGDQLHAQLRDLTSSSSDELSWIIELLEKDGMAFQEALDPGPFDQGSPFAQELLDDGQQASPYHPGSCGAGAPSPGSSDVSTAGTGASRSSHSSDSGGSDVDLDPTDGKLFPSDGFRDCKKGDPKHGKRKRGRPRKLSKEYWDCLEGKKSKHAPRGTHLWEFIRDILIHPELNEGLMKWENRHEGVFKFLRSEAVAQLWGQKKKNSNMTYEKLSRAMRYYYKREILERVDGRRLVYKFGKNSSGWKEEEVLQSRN
The method, boiled down: as §1

The next assay has as its target T4, SPDEF (Homo sapiens, UniProt O95238 1-335).
T4 sequence: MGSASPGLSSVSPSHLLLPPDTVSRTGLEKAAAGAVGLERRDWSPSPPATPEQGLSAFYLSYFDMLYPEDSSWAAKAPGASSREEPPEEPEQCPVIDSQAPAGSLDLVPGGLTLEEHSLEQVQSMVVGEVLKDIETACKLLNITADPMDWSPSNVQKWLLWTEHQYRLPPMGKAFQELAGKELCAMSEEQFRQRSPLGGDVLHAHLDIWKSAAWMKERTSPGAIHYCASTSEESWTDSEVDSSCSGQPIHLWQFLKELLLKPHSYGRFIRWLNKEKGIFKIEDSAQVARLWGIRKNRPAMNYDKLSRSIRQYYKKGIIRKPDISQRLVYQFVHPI
The essentials:
as §1

The target of a further assay is T5, ELK1 (Homo sapiens, UniProt P19419 1-428).
T5 sequence: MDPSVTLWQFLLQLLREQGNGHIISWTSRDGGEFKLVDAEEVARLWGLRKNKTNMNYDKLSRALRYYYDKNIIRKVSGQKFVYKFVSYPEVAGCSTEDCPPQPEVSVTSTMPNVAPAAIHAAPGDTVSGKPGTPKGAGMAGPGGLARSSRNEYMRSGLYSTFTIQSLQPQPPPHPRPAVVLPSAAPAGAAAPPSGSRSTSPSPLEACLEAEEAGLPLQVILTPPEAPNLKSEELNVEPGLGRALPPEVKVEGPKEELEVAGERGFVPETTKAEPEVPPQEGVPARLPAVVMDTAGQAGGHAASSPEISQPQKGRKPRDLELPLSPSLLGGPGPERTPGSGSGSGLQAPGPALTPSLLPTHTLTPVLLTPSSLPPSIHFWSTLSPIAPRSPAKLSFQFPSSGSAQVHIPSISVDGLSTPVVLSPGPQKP
The essentials: as §1

In the next assay the target is T6, ERG (Homo sapiens, UniProt P11308 1-479).
T6 sequence: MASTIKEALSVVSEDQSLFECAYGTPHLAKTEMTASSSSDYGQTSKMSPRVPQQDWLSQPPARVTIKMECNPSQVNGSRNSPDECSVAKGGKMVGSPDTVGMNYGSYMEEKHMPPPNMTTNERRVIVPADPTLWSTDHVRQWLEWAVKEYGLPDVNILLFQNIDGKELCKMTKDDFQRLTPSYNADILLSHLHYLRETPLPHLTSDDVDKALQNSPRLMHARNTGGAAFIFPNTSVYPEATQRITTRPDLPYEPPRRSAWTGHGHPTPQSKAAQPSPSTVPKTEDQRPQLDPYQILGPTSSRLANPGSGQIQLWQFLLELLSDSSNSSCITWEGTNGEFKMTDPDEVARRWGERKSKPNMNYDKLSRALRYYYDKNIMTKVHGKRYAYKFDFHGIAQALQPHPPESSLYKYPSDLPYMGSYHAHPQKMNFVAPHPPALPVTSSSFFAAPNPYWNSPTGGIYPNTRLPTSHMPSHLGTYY
The essentials: as §1

In a further assay the target is SPIB (Homo sapiens, UniProt Q01892 1-262). The essentials: as §1
Sequence of SPIB (Q01892 whole entry): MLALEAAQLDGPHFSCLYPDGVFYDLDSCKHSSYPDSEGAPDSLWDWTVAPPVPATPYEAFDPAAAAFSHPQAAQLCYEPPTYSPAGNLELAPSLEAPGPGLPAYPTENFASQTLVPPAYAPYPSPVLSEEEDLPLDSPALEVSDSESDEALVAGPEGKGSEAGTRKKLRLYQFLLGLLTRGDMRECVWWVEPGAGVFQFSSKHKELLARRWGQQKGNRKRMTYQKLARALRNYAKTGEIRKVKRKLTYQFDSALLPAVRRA
The next assay concerns the target T7, ELF5 (Homo sapiens, UniProt Q9UKW6-2 1-255).
T7 sequence: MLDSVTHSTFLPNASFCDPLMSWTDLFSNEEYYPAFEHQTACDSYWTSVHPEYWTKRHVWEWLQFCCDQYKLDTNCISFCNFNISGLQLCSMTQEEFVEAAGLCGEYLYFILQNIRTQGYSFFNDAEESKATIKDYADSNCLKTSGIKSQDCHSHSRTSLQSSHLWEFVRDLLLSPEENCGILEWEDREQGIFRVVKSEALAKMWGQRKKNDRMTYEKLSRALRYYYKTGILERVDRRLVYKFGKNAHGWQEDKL
The essentials:
as §1

The next assay has as its target ELF1 (Homo sapiens, UniProt P32519 1-619). The method, boiled down:
as §1

In the next assay the target is CRX (Homo sapiens, UniProt O43186 1-299). The method, boiled down:
as §1

A further assay addresses T8, ETV3 (Homo sapiens, UniProt P41162-2 1-143).
T8 sequence: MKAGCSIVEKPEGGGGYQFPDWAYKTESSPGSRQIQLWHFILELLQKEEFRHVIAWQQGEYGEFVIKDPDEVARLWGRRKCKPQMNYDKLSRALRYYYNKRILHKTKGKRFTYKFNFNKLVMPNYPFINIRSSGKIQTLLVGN
The method, boiled down:
as §1

Another assay concerns the target T9, EHF (Homo sapiens, UniProt Q9NZC4 1-300).
T9 sequence: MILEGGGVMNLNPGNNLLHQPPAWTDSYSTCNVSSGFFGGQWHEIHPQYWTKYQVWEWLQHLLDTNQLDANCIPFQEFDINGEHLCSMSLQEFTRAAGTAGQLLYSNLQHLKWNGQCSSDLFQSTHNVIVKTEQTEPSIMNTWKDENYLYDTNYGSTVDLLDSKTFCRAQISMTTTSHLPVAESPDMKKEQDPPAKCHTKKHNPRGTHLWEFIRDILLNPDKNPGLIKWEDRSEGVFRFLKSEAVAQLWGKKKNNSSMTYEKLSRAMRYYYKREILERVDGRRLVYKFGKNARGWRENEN
The method, boiled down:
as §1

Sequence of CRX (O43186 whole entry): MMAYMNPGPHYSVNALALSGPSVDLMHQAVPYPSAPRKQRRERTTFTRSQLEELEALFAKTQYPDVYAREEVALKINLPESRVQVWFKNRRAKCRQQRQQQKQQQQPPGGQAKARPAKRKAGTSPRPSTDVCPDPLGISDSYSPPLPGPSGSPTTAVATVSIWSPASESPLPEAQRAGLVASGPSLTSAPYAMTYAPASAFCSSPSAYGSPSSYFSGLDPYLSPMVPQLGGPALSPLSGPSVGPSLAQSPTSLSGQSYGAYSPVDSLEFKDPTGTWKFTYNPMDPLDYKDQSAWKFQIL
Sequence of ELF1 (P32519 whole entry): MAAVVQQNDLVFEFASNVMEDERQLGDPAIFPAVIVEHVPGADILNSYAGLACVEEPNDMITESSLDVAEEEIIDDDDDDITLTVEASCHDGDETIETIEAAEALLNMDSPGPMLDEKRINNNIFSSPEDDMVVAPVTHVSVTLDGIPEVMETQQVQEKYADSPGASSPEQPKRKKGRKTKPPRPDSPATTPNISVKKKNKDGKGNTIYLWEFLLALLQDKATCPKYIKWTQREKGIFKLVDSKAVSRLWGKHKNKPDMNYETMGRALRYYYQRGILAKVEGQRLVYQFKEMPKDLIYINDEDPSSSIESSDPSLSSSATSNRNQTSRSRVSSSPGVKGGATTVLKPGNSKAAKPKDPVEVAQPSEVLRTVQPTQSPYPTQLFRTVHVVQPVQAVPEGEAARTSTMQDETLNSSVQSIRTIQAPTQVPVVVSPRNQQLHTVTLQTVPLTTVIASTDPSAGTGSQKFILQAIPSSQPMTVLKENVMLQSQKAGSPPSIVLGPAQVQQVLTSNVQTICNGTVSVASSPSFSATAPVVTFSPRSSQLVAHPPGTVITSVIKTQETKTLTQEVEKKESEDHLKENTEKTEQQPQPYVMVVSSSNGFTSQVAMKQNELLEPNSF

In the case of TGTTAG, the binding signal is 1.13 fold enrichment (6-mer frequency, TF over GST control) in the assay with ELK4; 1.03 fold enrichment (6-mer frequency, TF over GST control) with ETV2; 1 fold enrichment (6-mer frequency, TF over GST control) with ELF3; 1.03 fold enrichment (6-mer frequency, TF over GST control) with SPDEF.
In the case of GATCCG, the binding signal with ELK1 is 1.01 fold enrichment (6-mer frequency, TF over GST control); in the assay with ERG it was 1.04 fold enrichment (6-mer frequency, TF over GST control); in the assay with SPIB, 1.05 fold enrichment (6-mer frequency, TF over GST control); with ELK4, 1 fold enrichment (6-mer frequency, TF over GST control); with SPDEF it was 1.65 fold enrichment (6-mer frequency, TF over GST control); with ELF5 it was 1.02 fold enrichment (6-mer frequency, TF over GST control).
Consider TCAGTA, for which the binding signal was 1.01 fold enrichment (6-mer frequency, TF over GST control) with ELF1; 1.01 fold enrichment (6-mer frequency, TF over GST control) with ELK4; 1.03 fold enrichment (6-mer frequency, TF over GST control) with ETV2; 1.08 fold enrichment (6-mer frequency, TF over GST control) in the assay with ELF3; 1.07 fold enrichment (6-mer frequency, TF over GST control) with CRX; 1.03 fold enrichment (6-mer frequency, TF over GST control) in the assay with ETV3.
Regarding AGCCAT, the binding signal with ETV2 was 1.02 fold enrichment (6-mer frequency, TF over GST control).
TAGTCA: the binding signal with ELF3 is 1.07 fold enrichment (6-mer frequency, TF over GST control).
As to GTATCG, the binding signal with ETV2 was 1.09 fold enrichment (6-mer frequency, TF over GST control); in the assay with ELF3, 1.13 fold enrichment (6-mer frequency, TF over GST control).
On to CTGGGA, for which the binding signal with ETV2 was 1.01 fold enrichment (6-mer frequency, TF over GST control).
Take ACAAGT: the binding signal with ELF3 was 1 fold enrichment (6-mer frequency, TF over GST control).
On to CATCGT, for which the binding signal with EHF was 1 fold enrichment (6-mer frequency, TF over GST control); with SPIB, 1.05 fold enrichment (6-mer frequency, TF over GST control); with ETV2, 1.01 fold enrichment (6-mer frequency, TF over GST control).

Source of the values: publication PMC7862700, “An all-to-all approach to the identification of sequence-specific readers for epigenetic DNA modifications on cytosine”.
